Results as given in PubChem BioAssay (EPA / NIEHS).
Inconclusive results are not listed. Calls of active or inactive are those of the source. How the source made its calls, unless noted: active means hit-call score of the fitted dose curve at least 0.9, where 1 is the maximum; inconclusive means response in the unintended direction; inactive means score below 0.9.

Experiments:
[1] = ATG_TGFb_CIS: Attagene CIS-FACTORIAL HepG2 Assay for human Transforming Growth Factor (TGF) (AID 2282967; active means hit-call score of the fitted dose curve at least 0.9, where 1 is the maximum; inactive means score below 0.9); conditions: HepG2 Attagene CIS TGFb reporter, mRNA transcription; actives raise or lower the signal
How it was run: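 Bidirectional fitting relative to DMSO gave the endpoint. Underlying data: reporter mRNA from HepG2 cells carrying transiently transfected cis-regulated reporter constructs, harvested 24 h after dosing and analyzed by RT-PCR and capillary electrophoresis.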

[2] = ATG_VDRE_CIS: Attagene CIS-FACTORIAL HepG2 Assay for human Vitamin D Receptor Element (VDRE) (AID 2282968; active means hit-call score of the fitted dose curve at least 0.9, where 1 is the maximum; inactive means score below 0.9); conditions: HepG2 VDRE cis-reporter transcription, actives raise or lower the signal
How it was run: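 Cell-based multiplexed reporter format in human liver HepG2 cells, 24 h post-dose. Fluorescence from capillary electrophoresis of reporter cDNA gives the signal, with DMSO as negative control and baseline.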

[3] = biological target: Estrogen receptor (Homo sapiens) (UniProt P03372); test: ATG_ERa_TRANS: Attagene TRANS-FACTORIAL HepG2 Assay for human Estrogen Receptor alpha (ERa) (AID 2282970); conditions: HepG2 Attagene TRANS ERa GAL4 reporter, mRNA
Sequence of Estrogen receptor (Homo sapiens) (P03372 whole entry, looked up, the tested form may be a part): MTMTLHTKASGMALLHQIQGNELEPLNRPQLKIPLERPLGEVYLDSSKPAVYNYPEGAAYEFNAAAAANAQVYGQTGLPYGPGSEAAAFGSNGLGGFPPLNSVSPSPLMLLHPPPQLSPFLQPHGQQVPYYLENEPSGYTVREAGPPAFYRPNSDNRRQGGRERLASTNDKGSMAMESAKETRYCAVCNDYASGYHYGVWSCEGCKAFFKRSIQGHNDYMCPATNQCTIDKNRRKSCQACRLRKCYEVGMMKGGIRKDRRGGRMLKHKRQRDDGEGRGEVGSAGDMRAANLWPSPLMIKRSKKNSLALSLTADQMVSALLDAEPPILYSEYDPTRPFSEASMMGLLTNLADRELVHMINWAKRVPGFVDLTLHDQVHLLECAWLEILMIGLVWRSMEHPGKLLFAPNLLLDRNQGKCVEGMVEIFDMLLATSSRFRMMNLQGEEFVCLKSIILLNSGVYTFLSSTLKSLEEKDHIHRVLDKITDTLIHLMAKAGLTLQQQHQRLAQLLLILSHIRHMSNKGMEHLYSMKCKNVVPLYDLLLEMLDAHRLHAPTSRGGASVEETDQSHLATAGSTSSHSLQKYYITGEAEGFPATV
How it was run: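 Human liver HepG2, transient transfection of multiple GAL4-UAS reporter units; TRANS format (exogenous NR-Gal4 chimera). 24 h dosing. Readout: reporter mRNA, RT-PCR, 6-FAM primer extension, HpaI digest, capillary electrophoresis. Positive direction vs DMSO.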

[4] = biological target: X-box-binding protein 1 (Homo sapiens) (UniProt P17861); test: ATG_Xbp1_CIS: Attagene CIS-FACTORIAL HepG2 Assay for human X-box Binding Protein 1 (XBP1) (AID 2282972; active means hit-call score of the fitted dose curve at least 0.9, where 1 is the maximum; inactive means score below 0.9); conditions: HepG2 XBP1 cis-element reporter, Attagene multiplex; actives raise or lower the signal
Sequence of X-box-binding protein 1 (Homo sapiens) (P17861 whole entry, looked up): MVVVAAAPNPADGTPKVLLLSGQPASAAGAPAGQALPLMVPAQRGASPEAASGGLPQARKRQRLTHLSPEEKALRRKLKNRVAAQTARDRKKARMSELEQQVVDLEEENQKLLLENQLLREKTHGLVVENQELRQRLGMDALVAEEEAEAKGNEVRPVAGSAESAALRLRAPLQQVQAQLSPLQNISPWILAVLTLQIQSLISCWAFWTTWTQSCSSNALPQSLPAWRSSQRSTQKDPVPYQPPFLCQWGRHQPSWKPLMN
How it was run: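 After a 24-hour chemical exposure of HepG2 cells carrying cis-regulated reporters, reporter mRNA levels are assessed. Quantification uses RT-PCR, 6-FAM labelling and capillary electrophoresis. Gain- or loss-of-signal is fitted against DMSO.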

[5] = ATG_M_19_TRANS: Attagene TRANS-FACTORIAL HepG2 Assay for M19 Transcription Factor (Internal Marker) (AID 2282974); conditions: HepG2 Attagene TRANS-FACTORIAL M19 internal marker reporter
How it was run: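 24 h chemical exposure of transiently transfected HepG2 (MRTU library). RNA → oligo(dT) RT → PCR → 6-FAM labelling → HpaI cut → CE fluorescence. Positive-direction fit vs DMSO baseline; background internal-marker readout.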

[6] = ATG_GAL4_TRANS: Attagene TRANS-FACTORIAL HepG2 Assay for GAL4 (Internal Marker) (AID 2282976); conditions: HepG2 Attagene TRANS GAL4 internal marker reporter
How it was run: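 First, HepG2 cells were transfected with reporter units under GAL4-UAS control. Next, they were treated with chemical for 24 h. Finally, RNA was reverse-transcribed, PCR-amplified, FAM-labelled and resolved by capillary electrophoresis, with induction scored against DMSO.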

[7] = biological target: Glucocorticoid receptor (Homo sapiens) (UniProt P04150); test: ATG_GR_TRANS: Attagene TRANS-FACTORIAL HepG2 Assay for human Glucocorticoid Receptor (GR) (AID 2282978); conditions: HepG2 Attagene TRANS GR reporter, mRNA transcription;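 further: activators score as hits since higher reporter transcript over DMSO is fitted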
Sequence of Glucocorticoid receptor (Homo sapiens) (P04150 whole entry, looked up, the tested form may be a part): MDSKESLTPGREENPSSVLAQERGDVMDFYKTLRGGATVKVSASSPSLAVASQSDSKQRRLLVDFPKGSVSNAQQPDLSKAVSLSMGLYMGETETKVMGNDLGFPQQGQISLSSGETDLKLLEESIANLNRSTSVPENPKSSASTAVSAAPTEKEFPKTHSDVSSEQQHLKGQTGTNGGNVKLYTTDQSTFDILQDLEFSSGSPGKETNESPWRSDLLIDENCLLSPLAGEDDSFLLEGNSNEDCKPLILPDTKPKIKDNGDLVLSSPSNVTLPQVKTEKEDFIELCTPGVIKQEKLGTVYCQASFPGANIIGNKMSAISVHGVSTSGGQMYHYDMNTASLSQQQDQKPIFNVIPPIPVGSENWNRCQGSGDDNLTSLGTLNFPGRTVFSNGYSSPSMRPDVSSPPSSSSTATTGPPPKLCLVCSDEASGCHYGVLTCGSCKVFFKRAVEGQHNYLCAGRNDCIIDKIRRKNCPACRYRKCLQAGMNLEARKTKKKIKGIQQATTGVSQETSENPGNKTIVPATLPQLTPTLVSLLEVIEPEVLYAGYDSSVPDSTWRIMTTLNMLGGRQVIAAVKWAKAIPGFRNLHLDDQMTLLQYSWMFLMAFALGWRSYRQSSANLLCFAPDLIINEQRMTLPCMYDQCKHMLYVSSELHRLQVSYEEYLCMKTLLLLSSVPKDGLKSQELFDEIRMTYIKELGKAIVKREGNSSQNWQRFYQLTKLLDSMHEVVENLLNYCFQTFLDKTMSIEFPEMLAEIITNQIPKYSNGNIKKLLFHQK
How it was run: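 Transient MRTU transfection of HepG2 (GAL4-UAS reporters, exogenous NR-GAL4 chimeras), 24 h dosing. Readout: reporter transcript via RT-PCR + capillary electrophoresis fluorescence. Positive direction vs DMSO baseline.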

[8] = biological target: Bile acid receptor (Homo sapiens) (UniProt Q96RI1); test: ATG_FXR_TRANS: Attagene TRANS-FACTORIAL HepG2 Assay for Farnesoid X Receptor (FXR) (AID 2282979); conditions: HepG2 Attagene TRANS FXR-GAL4 reporter transcription;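 further: hits raise reporter mRNA above DMSO so AC50 marks FXR activation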
Sequence of Bile acid receptor (Homo sapiens) (Q96RI1 whole entry, looked up, the tested form may be a part): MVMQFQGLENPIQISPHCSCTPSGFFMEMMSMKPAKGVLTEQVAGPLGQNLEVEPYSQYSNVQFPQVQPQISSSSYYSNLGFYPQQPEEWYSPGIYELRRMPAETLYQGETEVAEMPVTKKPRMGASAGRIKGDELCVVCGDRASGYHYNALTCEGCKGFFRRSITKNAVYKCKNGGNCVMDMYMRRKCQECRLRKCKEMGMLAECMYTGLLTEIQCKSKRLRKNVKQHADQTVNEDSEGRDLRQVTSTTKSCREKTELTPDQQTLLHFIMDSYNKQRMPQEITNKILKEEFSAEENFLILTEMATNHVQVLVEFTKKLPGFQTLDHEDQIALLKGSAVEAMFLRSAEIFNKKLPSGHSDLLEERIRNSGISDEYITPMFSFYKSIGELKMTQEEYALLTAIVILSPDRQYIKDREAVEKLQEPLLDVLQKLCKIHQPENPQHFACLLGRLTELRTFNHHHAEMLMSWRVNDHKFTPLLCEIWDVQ
How it was run: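 Transient transfection of HepG2 with multiplexed GAL4-UAS reporter units; exogenous FXR-GAL4 chimera. Dose 24 h → TriZol RNA → oligo(dT) RT → PCR, 6-FAM primer extension, HpaI cut → CE. Gain vs DMSO.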

[9] = biological target: Oxysterols receptor LXR-alpha (Homo sapiens) (UniProt Q13133); test: ATG_LXRa_TRANS: Attagene TRANS-FACTORIAL HepG2 Assay for human Liver X Receptor alpha (LXRa) (AID 2282980); conditions: HepG2 Attagene TRANS reporter, LXRa transactivation
Sequence of Oxysterols receptor LXR-alpha (Homo sapiens) (Q13133 whole entry, looked up, the tested form may be a part): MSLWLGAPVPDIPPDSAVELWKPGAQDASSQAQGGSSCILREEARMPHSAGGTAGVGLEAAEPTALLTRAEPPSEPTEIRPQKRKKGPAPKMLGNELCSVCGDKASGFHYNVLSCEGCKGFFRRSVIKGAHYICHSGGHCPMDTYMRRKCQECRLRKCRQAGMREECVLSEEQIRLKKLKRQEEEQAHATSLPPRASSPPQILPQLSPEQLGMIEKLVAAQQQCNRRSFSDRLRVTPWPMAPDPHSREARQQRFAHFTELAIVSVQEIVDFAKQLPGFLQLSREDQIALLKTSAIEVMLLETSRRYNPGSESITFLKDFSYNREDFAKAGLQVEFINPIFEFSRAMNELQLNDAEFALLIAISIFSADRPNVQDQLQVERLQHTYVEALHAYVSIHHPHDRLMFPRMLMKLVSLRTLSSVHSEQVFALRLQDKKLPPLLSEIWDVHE
How it was run: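 Transfect HepG2 with GAL4-UAS multiplex reporter constructs (TRANS format, chimeric receptor-GAL4); treat 24 h; extract RNA, reverse-transcribe, PCR-amplify, FAM-label, HpaI-digest; resolve fragments by capillary electrophoresis. Upward response vs DMSO.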

[10] = biological target: Oxysterols receptor LXR-beta (Homo sapiens) (UniProt P55055); test: ATG_LXRb_TRANS: Attagene TRANS-FACTORIAL HepG2 Assay for human Liver X Receptor beta (LXRb) (AID 2282981); conditions: HepG2 Attagene TRANS GAL4-LXRb reporter, mRNA
Sequence of Oxysterols receptor LXR-beta (Homo sapiens) (P55055 whole entry, looked up, the tested form may be a part): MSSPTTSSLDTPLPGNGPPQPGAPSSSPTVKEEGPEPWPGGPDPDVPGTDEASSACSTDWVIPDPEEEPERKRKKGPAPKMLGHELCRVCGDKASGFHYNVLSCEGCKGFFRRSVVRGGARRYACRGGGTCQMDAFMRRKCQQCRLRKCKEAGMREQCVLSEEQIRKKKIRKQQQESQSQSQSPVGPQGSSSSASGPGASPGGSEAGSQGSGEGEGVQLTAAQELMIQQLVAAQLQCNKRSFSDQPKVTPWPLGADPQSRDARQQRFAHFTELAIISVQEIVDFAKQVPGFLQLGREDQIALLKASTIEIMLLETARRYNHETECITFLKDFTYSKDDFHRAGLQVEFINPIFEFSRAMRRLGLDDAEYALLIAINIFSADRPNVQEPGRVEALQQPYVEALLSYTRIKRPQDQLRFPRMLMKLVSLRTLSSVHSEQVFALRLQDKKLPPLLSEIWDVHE
How it was run: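 Gain-of-signal mRNA reporter endpoint, DMSO as negative control. Transiently transfected HepG2 cells carrying the NR-Gal4 chimera and GAL4-UAS reporter units were treated 24 h; transcripts quantified by RT-PCR and capillary electrophoresis fluorescence.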

[11] = ATG_M_06_TRANS: Attagene TRANS-FACTORIAL HepG2 Assay for M06 Transcription Factor (Internal Marker) (AID 2282983); conditions: HepG2 Attagene TRANS M06 internal marker reporter
How it was run: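 Transfect HepG2 with MRTUs → dose compounds 24 h → isolate RNA, oligo(dT) RT → PCR with reporter primers → 6-FAM primer extension → HpaI digest → CE fragment analysis. Positive direction vs DMSO.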

[12] = ATG_M_32_TRANS: Attagene TRANS-FACTORIAL HepG2 Assay for M32 Transcription Factor (Internal Marker) (AID 2282984); conditions: HepG2 Attagene TRANS M32 internal marker reporter;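 further: transcript level of a background control reporter unit measured by RT-PCR and capillary electrophoresis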
How it was run: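 Capillary electrophoresis of 6-FAM-labelled reporter fragments gives the signal; data fitted for gain over DMSO negative control. Source: HepG2 cells bearing transient multiple reporter transcription units, 24 h exposure.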

[13] = biological target: Transcriptional activator Myb (Homo sapiens) (UniProt P10242); test: ATG_Myb_CIS: Attagene CIS-FACTORIAL HepG2 Assay for human Myeloblastosis (Myb) Proto-Oncogene Transcription Factor (AID 2282986; active means hit-call score of the fitted dose curve at least 0.9, where 1 is the maximum; inactive means score below 0.9); conditions: HepG2 Attagene CIS-FACTORIAL Myb reporter transcription; actives raise or lower the signal
Sequence of Transcriptional activator Myb (Homo sapiens) (P10242 whole entry, looked up): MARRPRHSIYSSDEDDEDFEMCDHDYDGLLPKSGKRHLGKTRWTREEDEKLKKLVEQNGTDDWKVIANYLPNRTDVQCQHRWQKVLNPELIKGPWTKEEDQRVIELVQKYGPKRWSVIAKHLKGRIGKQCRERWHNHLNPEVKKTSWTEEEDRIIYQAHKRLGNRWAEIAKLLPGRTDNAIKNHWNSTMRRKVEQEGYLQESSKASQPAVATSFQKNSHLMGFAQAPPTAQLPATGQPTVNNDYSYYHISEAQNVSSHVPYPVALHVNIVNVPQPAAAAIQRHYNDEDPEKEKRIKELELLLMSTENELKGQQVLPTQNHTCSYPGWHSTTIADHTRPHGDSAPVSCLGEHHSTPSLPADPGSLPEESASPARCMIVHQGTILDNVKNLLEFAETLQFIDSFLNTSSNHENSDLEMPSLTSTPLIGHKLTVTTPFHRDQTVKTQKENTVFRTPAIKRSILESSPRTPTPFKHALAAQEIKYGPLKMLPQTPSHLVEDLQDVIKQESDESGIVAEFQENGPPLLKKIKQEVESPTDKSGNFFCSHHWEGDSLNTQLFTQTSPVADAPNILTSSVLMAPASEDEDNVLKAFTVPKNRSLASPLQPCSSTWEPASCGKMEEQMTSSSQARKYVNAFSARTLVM
How it was run: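 HepG2, transient MRTU transfection (cis-element promoters, endogenous TF activity), 24 h compound exposure. Readout: reporter mRNA via RT-PCR, 6-FAM labeling, HpaI digest, capillary electrophoresis. Gain/loss fit vs DMSO.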

[14] = biological target: Nuclear respiratory factor 1 (Homo sapiens) (UniProt Q16656); test: ATG_NRF1_CIS: Attagene CIS-FACTORIAL HepG2 Assay for human Nuclear Respiratory Factor 1 (NRF1) Orphan Gene (AID 2282987; active means hit-call score of the fitted dose curve at least 0.9, where 1 is the maximum; inactive means score below 0.9); conditions: HepG2 NRF1 cis-element reporter, Attagene multiplex; actives raise or lower the signal
Sequence of Nuclear respiratory factor 1 (Homo sapiens) (Q16656 whole entry, looked up): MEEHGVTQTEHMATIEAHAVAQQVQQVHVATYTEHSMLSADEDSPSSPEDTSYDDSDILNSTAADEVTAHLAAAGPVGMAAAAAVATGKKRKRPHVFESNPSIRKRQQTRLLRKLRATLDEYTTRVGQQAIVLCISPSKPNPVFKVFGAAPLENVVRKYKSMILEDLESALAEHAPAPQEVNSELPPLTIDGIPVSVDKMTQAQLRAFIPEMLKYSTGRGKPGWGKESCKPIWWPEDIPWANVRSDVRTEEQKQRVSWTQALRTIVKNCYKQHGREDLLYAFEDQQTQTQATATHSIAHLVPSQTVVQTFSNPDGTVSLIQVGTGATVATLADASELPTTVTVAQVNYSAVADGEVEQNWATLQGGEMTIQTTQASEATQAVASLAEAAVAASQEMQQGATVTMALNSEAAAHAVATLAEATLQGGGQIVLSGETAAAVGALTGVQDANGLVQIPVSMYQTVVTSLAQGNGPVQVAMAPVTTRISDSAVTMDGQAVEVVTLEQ
How it was run: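 Endogenous NRF1-driven reporter transcription measured in transiently transfected human HepG2 liver cells. Readout: reporter mRNA by RT-PCR and capillary electrophoresis with fluorescence detection, 24 h post-dosing. Gain or loss of signal fitted relative to DMSO baseline.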

[15] = biological target: Hepatocyte nuclear factor 4-alpha (Homo sapiens) (UniProt P41235); test: ATG_HNF4a_TRANS: Attagene TRANS-FACTORIAL HepG2 Assay for human Hepatocyte Nuclear Factor 4 alpha (HNF4a) (AID 2282982); conditions: HepG2 HNF4a transactivation reporter, mRNA readout
How it was run: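 Gain-of-signal mRNA induction, relative to DMSO vehicle, was read after 24 h compound treatment of HepG2 cells bearing transfected GAL4-UAS reporters. Detection used RT-PCR, 6-FAM primer extension and capillary electrophoresis.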

[16] = biological target: Steroid hormone receptor ERR1 (Homo sapiens) (UniProt P11474); test: ATG_ERRa_TRANS: Attagene TRANS-FACTORIAL HepG2 Assay for human Estrogen-Related Receptor alpha (ERRa) (AID 2282971); conditions: HepG2 Attagene TRANS reporter, ERRa transactivation
How it was run: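 Reporter transcript induction was quantified by RT-PCR and capillary electrophoresis of FAM-labelled, HpaI-cut products after 24 h treatment of HepG2 cells carrying transiently transfected GAL4-UAS reporter units and an exogenous ERRa-Gal4 fusion; activity scored as increase over DMSO.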

[17] = biological target: Nuclear receptor subfamily 4 group A member 2 (Homo sapiens) (UniProt P43354); test: ATG_NURR1_TRANS: Attagene TRANS-FACTORIAL HepG2 Assay for human Nuclear Receptor Related Protein 1 (NURR1) (AID 2282985); conditions: HepG2 Attagene TRANS reporter, mRNA readout
Sequence of Nuclear receptor subfamily 4 group A member 2 (Homo sapiens) (P43354 whole entry, looked up): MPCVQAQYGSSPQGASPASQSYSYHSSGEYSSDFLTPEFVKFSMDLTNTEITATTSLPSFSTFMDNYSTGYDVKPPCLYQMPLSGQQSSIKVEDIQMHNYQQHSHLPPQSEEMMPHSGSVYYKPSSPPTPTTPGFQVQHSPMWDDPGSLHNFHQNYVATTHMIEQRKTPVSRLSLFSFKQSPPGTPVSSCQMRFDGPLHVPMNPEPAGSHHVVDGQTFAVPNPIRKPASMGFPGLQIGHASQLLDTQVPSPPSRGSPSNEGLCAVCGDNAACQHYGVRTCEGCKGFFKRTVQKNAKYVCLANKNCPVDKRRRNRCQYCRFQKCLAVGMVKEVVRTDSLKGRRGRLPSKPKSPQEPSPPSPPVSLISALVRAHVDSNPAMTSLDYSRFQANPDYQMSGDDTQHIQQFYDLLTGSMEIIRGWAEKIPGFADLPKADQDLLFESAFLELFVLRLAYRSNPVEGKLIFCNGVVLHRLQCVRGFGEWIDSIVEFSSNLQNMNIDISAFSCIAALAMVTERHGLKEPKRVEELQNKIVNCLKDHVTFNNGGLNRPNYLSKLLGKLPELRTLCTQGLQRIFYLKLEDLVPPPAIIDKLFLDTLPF
How it was run: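 HepG2 / transient MRTU transfection / 24 h compound exposure / RT-PCR + CE fluorescence of reporter mRNA / gain-of-signal vs DMSO.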

[18] = biological target: Androgen receptor (Homo sapiens) (UniProt P10275); test: ATG_AR_TRANS: Attagene TRANS-FACTORIAL HepG2 Assay for human Androgen Receptor (AR) (AID 2282973); conditions: HepG2 Attagene TRANS-FACTORIAL AR reporter transcription
How it was run: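 Steps: transfect HepG2 with multiple GAL4-UAS reporter transcription units (TRANS format, exogenous NR-Gal4 protein); dose 24 h; isolate RNA, reverse-transcribe, PCR-amplify, FAM-label, HpaI-digest; resolve by capillary electrophoresis. Positive direction vs DMSO.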

Compound: O=C(Cl)c1ccc(Cl)cc1
- outcome [1]: inactive
- outcome [2]: inactive
- outcome [3]: inactive
- outcome [4]: inactive
- outcome [5]: inactive
- outcome [6]: inactive
- outcome [7]: inactive
- outcome [8]: inactive
- outcome [9]: inactive
- outcome [10]: inactive
- outcome [11]: inactive
- outcome [12]: inactive
- outcome [13]: inactive
- outcome [14]: inactive

Compound: NC(=S)Nc1ccccc1
- outcome [1]: inactive
- outcome [2]: inactive
- AC50 [3]: 64.2 µM (active)
- outcome [4]: inactive
- outcome [5]: inactive
- outcome [6]: inactive
- outcome [10]: inactive
- outcome [15]: inactive
- outcome [11]: inactive
- outcome [12]: inactive
- outcome [13]: inactive
- outcome [14]: inactive

Compound: CC(=O)C=C(C)C
- outcome [1]: inactive
- outcome [2]: inactive
- outcome [3]: inactive
- outcome [16]: inactive
- outcome [4]: inactive
- outcome [6]: inactive
- outcome [7]: inactive
- outcome [10]: inactive
- outcome [11]: inactive
- outcome [12]: inactive
- outcome [17]: inactive
- outcome [13]: inactive
- outcome [14]: inactive

Compound: CCCCCCCCSC(=O)Oc1cc(Cl)nnc1-c1ccccc1
- AC50 [1]: 152 µM (active)
- AC50 [2]: 100 µM (active)
- outcome [3]: inactive
- outcome [4]: inactive
- outcome [5]: inactive
- outcome [6]: inactive
- outcome [17]: inactive
- outcome [13]: inactive
- outcome [14]: inactive

Compound: CCC1(c2ccc(N)cc2)CCC(=O)NC1=O (stereo not drawn)
- outcome [1]: inactive
- outcome [2]: inactive
- outcome [3]: inactive
- outcome [4]: inactive
- outcome [18]: inactive
- outcome [6]: inactive
- outcome [7]: inactive
- outcome [8]: inactive
- outcome [15]: inactive
- outcome [11]: inactive
- outcome [13]: inactive
- outcome [14]: inactive

Compound: O=[N+]([O-])c1ccc2c3c(cccc13)CC2
- AC50 [1]: 0.0823 µM (active)
- AC50 [2]: 11.5 µM (active)
- outcome [3]: inactive
- outcome [4]: inactive
- outcome [5]: inactive
- outcome [6]: inactive
- outcome [8]: inactive
- outcome [15]: inactive
- outcome [12]: inactive
- outcome [14]: inactive

Compound: CCCCCCCCC(=O)NCc1ccc(O)c(OC)c1
- outcome [1]: inactive
- outcome [2]: inactive
- outcome [3]: inactive
- outcome [4]: inactive
- outcome [15]: inactive
- outcome [11]: inactive
- outcome [12]: inactive
- outcome [17]: inactive
- outcome [13]: inactive
- outcome [14]: inactive

Compound: C1CCC(NC2CCCCC2)CC1
- outcome [1]: inactive
- outcome [2]: inactive
- AC50 [3]: 59.7 µM (active)
- outcome [4]: inactive
- outcome [5]: inactive
- outcome [9]: inactive
- outcome [12]: inactive
- outcome [13]: inactive
- outcome [14]: inactive

Compound: N#CN=C(N)N
- outcome [1]: inactive
- outcome [2]: inactive
- outcome [3]: inactive
- outcome [4]: inactive
- outcome [6]: inactive
- outcome [8]: inactive
- outcome [9]: inactive
- outcome [15]: inactive
- outcome [11]: inactive
- outcome [12]: inactive
- outcome [17]: inactive
- outcome [14]: inactive

Compound: C=C(C)C(=O)[O][Sn]([CH2]CCC)([CH2]CCC)[CH2]CCC
- outcome [1]: inactive
- AC50 [2]: 0.185 µM (active)
- outcome [3]: inactive
- AC50 [4]: 0.608 µM (active)
- AC50 [7]: 1.98 µM (active)
- outcome [15]: inactive
- outcome [11]: inactive
- AC50 [17]: 0.00168 µM (active)
- outcome [13]: inactive
- outcome [14]: inactive

Compound: CNC
- outcome [1]: inactive
- outcome [2]: inactive
- outcome [3]: inactive
- outcome [4]: inactive
- outcome [5]: inactive
- outcome [6]: inactive
- outcome [7]: inactive
- outcome [10]: inactive
- outcome [12]: inactive
- outcome [17]: inactive
- outcome [13]: inactive
- outcome [14]: inactive
